Among the data in the supplement of paper PMC6658780 are percent growth inhibition values, retold here.

Structures can show the parent of a compound that is named as a salt. ± gives the standard deviation of the averaged measurements.

The test system of this experiment is Escherichia coli ATCC BAA-2469. The experiment in a line: percent growth inhibition of drug + antibiotic vs DMSO control; higher = more growth inhibition. The procedure:
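Prestwick drugs tested at 20 uM and 7 uM with an antibiotic at 0.125x MIC (16 mg/L when MIC >128 mg/L) against E. coli ATCC BAA-2469 (NDM-1) in CAMHB, 384-well plates, duplicate runs. Percent growth inhibition was computed from OD600 (24 h minus 0 h) relative to DMSO wells. Drug + DMSO-only wells are also given. […]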

The mark [1] stands for this setting: antibiotic (0.125x MIC): ciprofloxacin, 7 µM.
The mark [2] stands for this setting: antibiotic (0.125x MIC): ciprofloxacin, 20 µM.
Where [3] appears, read: antibiotic (0.125x MIC): gentamicin, 7 µM.
Setting [4] is: antibiotic (0.125x MIC): gentamicin, 20 µM.
[5] abbreviates: antibiotic (0.125x MIC): meropenem, 7 µM.
[6] abbreviates: antibiotic (0.125x MIC): meropenem, 20 µM.

As for `C#C[C@]1(OC(C)=O)CC[C@H]2[C@@H]3CCC4=C[C@@H](OC(C)=O)CC[C@@H]4[C@H]3CC[C@@]21C` [Ethynodiol diacetate], the percent growth inhibition is, setting by setting: under setting [1], 5.09 ± 12%; under setting [2], 8.86 ± 3.1%.
`Oc1c(I)cc(Cl)c2cccnc12` [Clioquinol]: the percent growth inhibition under setting [1] is 7.92 ± 1.7%; the percent growth inhibition under setting [2] turned out to be 61.08 ± 0.34%; the percent growth inhibition under setting [3] was found to be 12.9 ± 5.2%; the percent growth inhibition under setting [4] is 88.9 ± 10%; the percent growth inhibition under setting [5] was 7.81 ± 2.7%.
For `Nc1ncn(C2OC(CO)C(O)C2O)c(=O)n1` (centres undefined) [Azacytidine-5], the percent growth inhibition under setting [1] came out at 99.1 ± 2.6% and the percent growth inhibition under setting [2] turned out to be 101 ± 3%.
Consider `O=c1[nH]c(=O)n([C@H]2C[C@H](O)[C@@H](CO)O2)cc1C(F)(F)F` [Trifluridine], for which the percent growth inhibition by setting is: under setting [1], 4.99 ± 6.6%; under setting [2], 25.5 ± 3.5%; under setting [3], 6.11 ± 0.34%.
Turning to `O=C1OCCN1/N=C/c1ccc([N+](=O)[O-])o1` [Furazolidone], the percent growth inhibition under setting [2] was 102 ± 2.7%, the percent growth inhibition under setting [4] is 113 ± 20% and the percent growth inhibition under setting [6] was determined as 113 ± 20%.
For the molecule `CO[C@H]1/C=C/O[C@@]2(C)Oc3c(C)c(O)c4c(O)c(c5c(nc6cc(C)ccn65)c4c3C2=O)NC(=O)/C(C)=C\C=C\[C@H](C)[C@H](O)[C@@H](C)[C@@H](O)[C@@H](C)[C@H](OC(C)=O)[C@@H]1C` [Rifaximin], the percent growth inhibition under setting [2] turned out to be 99.44 ± 0.47%, the percent growth inhibition under setting [3] came out at 68.8 ± 13%, the percent growth inhibition under setting [5] was found to be 94.7 ± 4.2% and the percent growth inhibition under setting [6] was 99 ± 1.7%.
On to `CO[C@H]1/C=C/O[C@@]2(C)Oc3c(C)c(O)c4c(O)c(c(/C=N/N5CCN(C6CCCC6)CC5)c(O)c4c3C2=O)NC(=O)/C(C)=C\C=C\[C@H](C)[C@H](O)[C@@H](C)[C@@H](O)[C@@H](C)[C@H](OC(C)=O)[C@@H]1C` [Rifapentine], for which the percent growth inhibition reads like this: under setting [2], 99.9 ± 4.6%; under setting [6], 96.3 ± 5.3%.
On to `Cc1cc(/C=C/c2ccc3cc(N(C)C)ccc3[n+]2C)c(C)n1-c1ccccc1` [Pyrvinium pamoate], for which the percent growth inhibition runs as follows: under setting [3], 13.6 ± 14%; under setting [5], 11.6 ± 17%; under setting [6], 18 ± 14%.
Turning to `O=C1CN(/N=C/c2ccc([N+](=O)[O-])o2)C(=O)N1` [Nitrofurantoin], the percent growth inhibition under setting [3] worked out at 6.28 ± 5.3% and the percent growth inhibition under setting [5] stood at 2.1 ± 2.9%.
For `CCOC(=O)c1ccc(OC(=O)CCCCCNC(=N)N)cc1` [Gabexate mesilate], the percent growth inhibition under setting [3] worked out at 4.82 ± 3.7%.
As for `CC1CS(=O)(=O)CCN1/N=C/c1ccc([N+](=O)[O-])o1` (centres undefined) [Nifurtimox], the percent growth inhibition under setting [4] was found to be 2.95 ± 0.97%.
On the same count and under the same terms, in the case of `Clc1cccc(Cl)c1NC1=NCCN1` [Clonidine hydrochloride] it was -0.49 ± 2.6%; in that of `CC1=C(/C=C/C(C)=C/C=C/C(C)=C\C(=O)O)C(C)(C)CCC1` [Isotretinoin], 12.7 ± 20%.
As for `Cc1cc(N)c2ccccc2[n+]1CCCCCCCCCC[n+]1c(C)cc(N)c2ccccc21` [Dequalinium dichloride], the percent growth inhibition reads like this: under setting [5], -1.34 ± 1.8%; under setting [6], 34.5 ± 0.8%.
Consider `CCC[C@@H]1C[C@@H](C(=O)N[C@@H]([C@H]2O[C@H](SC)[C@H](O)[C@@H](O)[C@H]2O)[C@H](C)Cl)N(C)C1` [Clindamycin hydrochloride], for which the percent growth inhibition was 13.3 ± 0.73% under setting [5] and 42.6 ± 12% under setting [6].
In the case of `CCCCCCCCCCCCCCCC[N+](C)(C)CCN(Cc1ccc(OC)cc1)c1ncccn1` [Thonzonium bromide], the percent growth inhibition under setting [5] is -2.72 ± 5.5% and the percent growth inhibition under setting [6] came out at 34.1 ± 20%.
On the same counts, the results for `CC[C@H]1OC(=O)[C@H](C)[C@@H](O[C@H]2C[C@@](C)(OC)[C@@H](O)[C@H](C)O2)[C@H](C)[C@@H](O[C@@H]2O[C@H](C)C[C@H](N(C)C)[C@H]2O)[C@](C)(O)C[C@@H](C)CN(C)[C@H](C)[C@@H](O)[C@]1(C)O` [Azithromycin] are 20.7 ± 7.2% and 50.1 ± 20%.
As for `CCCCCCCCNC(C)C(O)c1ccc(SC(C)C)cc1` (centres undefined) [Suloctidil], the percent growth inhibition under setting [5] worked out at 1.25 ± 3.5%.
